# Source: PubChem
# Only some compounds are listed: those with a hit (about 3.5% of all), similar ones and a draw of the others.
# mHTT-CaM PPI inh: mHTT-calmodulin interaction abrogation. AID 1671202. 3.6% of 190,000 active. inhibition, % at 15 µM. AlphaScreen His-mHTT/GST-CaM binding, luminescence. P42858;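 note: 0% = both proteins with DMSO and 100% = one protein alone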
# Target sequence (P42858 whole entry, looked up, stated change not applied): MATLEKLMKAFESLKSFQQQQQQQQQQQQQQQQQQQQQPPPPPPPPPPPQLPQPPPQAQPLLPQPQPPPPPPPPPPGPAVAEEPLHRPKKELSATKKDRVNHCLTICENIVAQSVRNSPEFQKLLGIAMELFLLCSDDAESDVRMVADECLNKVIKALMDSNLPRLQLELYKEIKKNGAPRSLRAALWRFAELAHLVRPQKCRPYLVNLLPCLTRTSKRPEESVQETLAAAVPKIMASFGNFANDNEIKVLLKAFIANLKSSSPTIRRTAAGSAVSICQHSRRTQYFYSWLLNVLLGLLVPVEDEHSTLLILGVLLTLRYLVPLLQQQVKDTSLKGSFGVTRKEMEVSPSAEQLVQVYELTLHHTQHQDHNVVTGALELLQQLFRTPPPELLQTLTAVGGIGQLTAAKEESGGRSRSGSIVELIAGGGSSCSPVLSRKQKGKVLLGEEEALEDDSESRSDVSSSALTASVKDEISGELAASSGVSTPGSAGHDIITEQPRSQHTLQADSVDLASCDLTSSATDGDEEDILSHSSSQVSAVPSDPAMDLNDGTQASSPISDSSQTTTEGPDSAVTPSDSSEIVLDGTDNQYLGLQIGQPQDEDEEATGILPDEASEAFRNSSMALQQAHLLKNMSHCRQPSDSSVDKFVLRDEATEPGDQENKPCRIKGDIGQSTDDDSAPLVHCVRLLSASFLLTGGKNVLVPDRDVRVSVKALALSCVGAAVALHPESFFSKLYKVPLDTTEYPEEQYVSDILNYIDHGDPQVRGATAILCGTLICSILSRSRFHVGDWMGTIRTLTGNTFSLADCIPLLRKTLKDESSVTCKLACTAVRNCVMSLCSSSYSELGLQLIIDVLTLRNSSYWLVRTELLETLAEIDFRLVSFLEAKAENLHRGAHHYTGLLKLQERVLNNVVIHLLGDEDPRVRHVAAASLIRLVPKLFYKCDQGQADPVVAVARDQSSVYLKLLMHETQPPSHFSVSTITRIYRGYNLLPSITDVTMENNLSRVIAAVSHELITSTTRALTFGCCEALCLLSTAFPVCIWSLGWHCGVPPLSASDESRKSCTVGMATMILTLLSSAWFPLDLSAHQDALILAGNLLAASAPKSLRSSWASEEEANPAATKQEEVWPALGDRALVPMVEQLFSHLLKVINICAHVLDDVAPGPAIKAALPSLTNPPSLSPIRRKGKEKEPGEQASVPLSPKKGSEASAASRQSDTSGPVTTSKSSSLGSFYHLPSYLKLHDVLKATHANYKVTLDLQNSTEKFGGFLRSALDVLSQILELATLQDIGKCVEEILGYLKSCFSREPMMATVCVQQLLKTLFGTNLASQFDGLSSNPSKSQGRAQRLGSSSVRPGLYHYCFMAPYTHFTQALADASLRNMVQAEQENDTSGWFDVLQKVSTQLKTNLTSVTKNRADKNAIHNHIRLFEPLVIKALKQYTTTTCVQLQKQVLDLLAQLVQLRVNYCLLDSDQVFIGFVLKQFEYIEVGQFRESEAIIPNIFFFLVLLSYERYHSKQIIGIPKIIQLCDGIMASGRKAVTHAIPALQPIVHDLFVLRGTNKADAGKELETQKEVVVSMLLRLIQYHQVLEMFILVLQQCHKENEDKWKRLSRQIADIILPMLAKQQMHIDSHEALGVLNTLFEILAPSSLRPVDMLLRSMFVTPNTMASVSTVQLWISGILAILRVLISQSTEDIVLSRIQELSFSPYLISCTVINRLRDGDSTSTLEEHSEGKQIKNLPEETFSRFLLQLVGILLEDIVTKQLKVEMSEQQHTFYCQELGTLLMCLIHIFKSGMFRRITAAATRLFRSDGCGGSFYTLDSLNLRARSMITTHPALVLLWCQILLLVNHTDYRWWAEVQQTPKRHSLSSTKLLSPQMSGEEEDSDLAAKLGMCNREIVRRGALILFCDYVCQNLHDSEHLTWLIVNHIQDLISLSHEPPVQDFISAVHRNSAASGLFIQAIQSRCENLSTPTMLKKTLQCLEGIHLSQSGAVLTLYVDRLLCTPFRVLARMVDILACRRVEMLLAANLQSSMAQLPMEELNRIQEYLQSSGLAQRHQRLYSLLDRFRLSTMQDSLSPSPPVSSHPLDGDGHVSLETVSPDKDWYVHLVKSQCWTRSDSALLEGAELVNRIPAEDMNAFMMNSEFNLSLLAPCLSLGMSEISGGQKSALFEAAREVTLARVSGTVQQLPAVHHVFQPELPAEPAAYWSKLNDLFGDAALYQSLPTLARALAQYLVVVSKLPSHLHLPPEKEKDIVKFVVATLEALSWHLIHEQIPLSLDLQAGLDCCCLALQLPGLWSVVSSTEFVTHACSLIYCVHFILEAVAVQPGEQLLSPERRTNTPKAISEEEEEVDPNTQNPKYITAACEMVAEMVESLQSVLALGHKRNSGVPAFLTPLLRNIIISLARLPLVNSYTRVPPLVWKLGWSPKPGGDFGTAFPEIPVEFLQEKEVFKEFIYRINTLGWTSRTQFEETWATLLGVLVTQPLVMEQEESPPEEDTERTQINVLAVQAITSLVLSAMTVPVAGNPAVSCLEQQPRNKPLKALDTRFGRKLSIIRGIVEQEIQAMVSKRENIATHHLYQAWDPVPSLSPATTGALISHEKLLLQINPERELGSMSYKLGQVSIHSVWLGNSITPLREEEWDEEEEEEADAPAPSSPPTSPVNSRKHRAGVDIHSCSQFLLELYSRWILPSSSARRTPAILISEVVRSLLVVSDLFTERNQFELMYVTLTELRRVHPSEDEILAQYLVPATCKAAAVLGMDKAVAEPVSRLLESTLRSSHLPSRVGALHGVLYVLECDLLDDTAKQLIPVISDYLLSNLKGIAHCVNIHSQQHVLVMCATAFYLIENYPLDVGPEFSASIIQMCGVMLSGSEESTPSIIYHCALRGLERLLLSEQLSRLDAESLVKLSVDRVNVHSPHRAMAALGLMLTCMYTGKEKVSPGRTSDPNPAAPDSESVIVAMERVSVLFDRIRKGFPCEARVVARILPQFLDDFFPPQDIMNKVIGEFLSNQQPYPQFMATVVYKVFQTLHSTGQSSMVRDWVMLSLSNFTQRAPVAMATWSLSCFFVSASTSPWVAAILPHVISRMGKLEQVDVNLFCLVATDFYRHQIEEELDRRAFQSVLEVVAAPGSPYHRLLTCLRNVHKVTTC
# Pf apPOL block: Pf-apPOL DNA polymerase inhibition; Recombinant Pf-apPOL, molecular beacon fluorescence, 1.5 h; inhibition, % at 10 µM; 0.25% of 210,000 active
# * marks the source's active call; other numbers are inactive results; / = no result shown. Cut-off read from the data, not from the text of the source: active = inhibition above about 50%; inactive = the rest.
SMILES,mHTT-CaM PPI inh,Pf apPOL block
CC1CCN(CC(=O)N2N=C(c3ccc(F)cc3)CC2c2cccn2C)CC1 (configuration not stated),52*,-1
Cn1c(CNC(=O)C2CCc3sc(C(=O)N4CCCCC4)cc3C2)nc2ccccc21 (configuration not stated),19,-2
COc1cc(-c2nc3ccccn3c2N=Cc2cc([N+](=O)[O-])cc([N+](=O)[O-])c2O)ccc1O,2,1
CC(C)NC(=O)c1cc2nc(-c3ccc(Cl)cc3)cc(C(F)(F)F)n2n1,1,-1
COCCCNC(=O)C1c2ccccc2C(=O)N(Cc2ccc(F)cc2)C1c1ccc(OC)cc1 (configuration not stated),15,-2
CCCC(=O)NC(c1ccc(C)cc1)c1cc(Cl)c2cccnc2c1O (configuration not stated),29,-1
O=C(CSc1nnc(-c2ccco2)c(-c2ccco2)n1)Nc1ccc(C(=O)O)cc1,29,4
CCn1nccc1C(=O)N1CCCCC1CCN1CCOCC1 (configuration not stated),0,-9
COC(=O)c1cccc(C(=O)N2CCN(c3cc(Cl)ccc3C)CC2)n1,97*,-2
CN1CCCc2cc(C(CNC(=O)C34CC5CC(CC(C5)C3)C4)N3CCCC3)ccc21 (configuration not stated),34,5
COCCNC(=O)c1ccc(CS(=O)(=O)Cc2ccccc2Cl)o1,1,-10
Cc1ccccc1CC(=O)N1CCN(c2cc(-c3cccnc3)[nH]n2)CC1,-6,-2
Cc1cc2[nH]c3c(c2cc1C)CC(NC(=O)C1CCCC1)CC3 (configuration not stated),45,39
CC(C)c1noc(-c2cccnc2N2CCCN(Cc3cccc(F)c3)CC2)n1,-40,1
CC12CC(NC(=O)N1Cc1ccccc1)c1cc(Br)ccc1O2 (configuration not stated),10,3
CCOC(=O)Oc1ccc2c(c1)C(C)=CC(C)(C)N2,9,-7
O=C1CSC(c2ccc(F)c(F)c2)N1c1cc(Cl)cc(Cl)c1 (configuration not stated),-35,1
O=C(Nc1cc(-c2ccccn2)no1)c1ccccn1,100*,-10
O=C(O)COc1ccc2c(c1)OC(=Cc1ccc(Cl)c(Cl)c1)C2=O,-5,63*
NNc1nc(Nc2ccccc2)nc(N2CCOCC2)n1,98*,-1
Cn1c(C(=O)N2CCC(N3CCCCC3)CC2)cc2c1CCN(Cc1ccccc1)C2,31,-2
COc1ccc(CN2COc3ccc4c(=O)c(-c5ccccc5)coc4c3C2)cc1,3,-6
O=C(NCCOc1ccc(F)cc1)c1cc(C2CC2)on1,-24,-37
O=C(O)C1C2C=CC(C2)C1C(=O)Nc1ncccc1O (configuration not stated),4,80*
COc1cccc(C2C3CC(C(C)(C)C)CC=C3C(C#N)=C(N)C2(C#N)C#N)c1O (configuration not stated),40,-1
SMILES,mHTT-CaM PPI inh,Pf apPOL block
Cc1ccc(N2NC(=O)/C(=C\c3ccc(Cl)cc3Cl)C2=O)cc1Cl,90*,4
CCc1ccc(C2C(C#N)=C(N)N(c3ccc(F)cc3)C3=C2C(=O)CCC3)s1 (configuration not stated),27,-1
COc1ccccc1CN1CCc2nc(N3CCN(c4ncccn4)CC3)ncc2C1,100*,5
COc1ccc(/C=C2\C=C(c3ccc(OC)cc3OC)OC2=O)cc1,6,-6
CC(=O)N1CCc2[nH]c3ccc(C(=O)N(C)c4cccc(Cl)c4)cc3c2C1,50*,-6
CCOc1ccc(C2C3=C(CCCC3=O)Nc3ccc4ncccc4c32)cc1 (configuration not stated),36,-1
O=C(NC1CC1)c1nc(N2CCCCCC2)c2oc3ccccc3c2n1,52*,-9
CCCCCC(=O)N1C[C@@H](O)[C@H](n2cc(C3CC3)nn2)C[C@@H]1c1ccc(OC)cc1,26,-3
c1ccc(CN2CCc3nc(N4CCCC4)ncc3C2)cc1,48,6
COCCCNC(=O)c1ccc2c(c1)ncn2-c1cc(C)cc(C)c1,8,42
COc1cccc(C2CC(=O)Nc3cc(C)c(C)cc32)c1 (configuration not stated),19,-3
CC1(C)CC(=O)C2=C(C1)NC1=C(C(=O)c3ccccc31)C2c1ccc(Br)cc1 (configuration not stated),60*,-11
CCCCN(CCCC)S(=O)(=O)c1ccc2oc(C(=O)NCCN3CCOCC3)c(C)c2c1,-7,-5
Cc1cccc(-c2nccc(C3CCCN(C(=O)c4ccccc4F)C3)n2)c1 (configuration not stated),-5,0
O=[N+]([O-])c1ccc(O)c(N=Cc2sc3ccccc3c2O)c1,43,-5
Nc1ccccc1Nc1c([N+](=O)[O-])c(=O)oc2ccccc12,71*,0
O=C(c1ccccc1)c1ccc(N2CCN(C(=O)c3ccccc3F)CC2)c(F)c1,-4,4
CC(C)CC(C(=O)N1CCOCC1)N1C(=O)C2C3c4ccccc4C(c4ccccc43)C2C1=O (configuration not stated),55*,-10
CCn1cc(-c2nc(C)c(C(=O)Nc3ccc(C)cc3)s2)c2cccnc21,-14,2
Cc1ccc(-n2cc(C(=O)N3CCN(c4ccccc4)CC3)c3ccccc3c2=O)cc1C,74*,-1
Cc1ccccc1Nc1nc(-c2c(C)nc3sccn23)cs1,56*,-4
CCCSc1nnc2c(n1)[nH]c1c(C)cccc12,9,-4
Cn1cccc1C1CC(c2ccccc2Cl)=NN1C(=O)CN1CCCCC1 (configuration not stated),94*,-5
CN(C)c1cccc(C(=O)N2CCC(n3cnc4ccc(F)cc43)CC2)c1,51*,-3
Cc1ccnc(NC(=O)c2cc(I)ccc2Cl)c1,-11,-3
SMILES,mHTT-CaM PPI inh,Pf apPOL block
COc1ccc(NC(=O)CN2CCC(C(=O)NCc3cccs3)CC2)c(OC)c1,1,-4
Cc1ccccc1NC(=O)N1CC2CCCN2c2ccccc21 (configuration not stated),61*,-2
O=c1/c(=C/c2ccc(F)cc2)sc2nc3cc(Br)cnc3n12,-1,-2
COc1cc(C(C[N+](=O)[O-])c2c(-c3ccccc3)[nH]c3ccccc23)cc(OC)c1OC (configuration not stated),58*,-1
COCCC1CCN(C(=O)c2ccc(C(F)(F)F)cc2)CC1,3,-3
COc1ccc(CCN2CC(=O)N3CCCC(C4=CC(=O)C=CC4=O)=C3C2=O)cc1OC,21,2
Cc1c(C(=O)NCc2ccccn2)oc2ccc(S(=O)(=O)N3CCOCC3)cc12,3,2
COc1ccc(-c2ccc(CN3C(C(C)C)C(=O)N(Cc4cn(CCC5OCCCO5)nn4)CCS3(=O)=O)cc2)cn1 (configuration not stated),50*,-16
Cc1ccccc1C(=O)Nc1cccn2nc(C3CC3)nc12,17,-24
COc1cccc(C2CC(c3cc(OC)c(OC)c(OC)c3)n3nnnc3N2)c1 (configuration not stated),3,5
O=C(Nc1ccc2c(c1)OCCO2)c1ccc(=O)[nH]n1,-3,1
Cc1ccc(S(=O)(=O)Nc2cccc(F)c2)cc1,-7,-1
COc1ccc(C=C2Oc3c(ccc(O)c3CN3CCCC3)C2=O)c(OC)c1OC,11,-4
CCOC(=O)c1cnc2nc(C)ccc2c1Nc1ccc(F)c(Cl)c1,68*,-10
COCCn1c(C2CCN(S(=O)(=O)c3cccc(Cl)c3)C2)nc2cccnc21 (configuration not stated),4,-4
COc1ccccc1N1CCN(C(=O)COc2ccc(Br)cc2C)CC1,23,-4
CC(C)C(=O)Nc1ccc(N2CCOCC2)nc1,3,-6
